Normalised signal (fraction of DMSO) and z-score data for 63 compounds are collected here from PubChem BioAssay AID1224903 (Bradner/Qi Labs at DFCI, 2016).

Several values for one entry are separate records, joined by “and”; a condition that tells them apart may be missing. Equal values may be shown once. Hit rate of the full screen: of about 66,000 compounds, about 720 (1.1%) were called active. No stated cut-off is given here; in the data, active means normalised signal below about 0.5; inactive means the rest, inconclusive results apart. The full list was thinned out, with actives kept by preference.

The target in the assay is Chromobox protein homolog 7 (Homo sapiens) (UniProt O95931). Kind of assay: CBX7 chromodomain binding inhibitors, primary screen, biochemical, AlphaScreen (AID 1224903). To be noted: AlphaScreen His6-CBX7 / biotin-H3K27me3 peptide binding, stronger effect = lower value; z-score: measured here: z-score of CBX7 signal.
Chain of Chromobox protein homolog 7 (Homo sapiens) (O95931 whole entry, looked up): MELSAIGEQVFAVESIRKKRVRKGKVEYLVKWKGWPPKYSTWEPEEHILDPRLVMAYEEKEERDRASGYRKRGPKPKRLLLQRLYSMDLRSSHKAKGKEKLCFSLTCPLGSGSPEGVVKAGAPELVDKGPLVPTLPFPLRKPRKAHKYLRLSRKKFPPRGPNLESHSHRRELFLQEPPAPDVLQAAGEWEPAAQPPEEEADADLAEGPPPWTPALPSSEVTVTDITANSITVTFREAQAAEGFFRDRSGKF
With `Cc1nc2sccn2c1-c1csc(Nc2ccc(S(N)(=O)=O)cc2)n1`, the normalised signal (fraction of DMSO) was 1.07 (inactive) and the z-score came out at 0.0851.

Take `Cc1ccc2c(c1)N(C(C)C(=O)NCc1ccc(F)cc1Cl)C(=O)CO2` (stereo unspecified): the normalised signal (fraction of DMSO) was 0.512 (inactive) and the z-score is -8.83.

For the compound `CCN1CCCC1CNC(=O)c1ccc2c(c1)N(Cc1ccccc1)CCS2` (stereo unspecified), the normalised signal (fraction of DMSO) is 0.92 (inactive) and the z-score was -0.106.

With `Cc1ccc(NC(=O)c2cc(C)nn2-c2ccccc2)c(C)c1`, the normalised signal (fraction of DMSO) is 1.04 (inactive) and the z-score was 1.18.

As to `Cc1ccc(-c2nc(Nc3cccc(C(F)(F)F)c3)c3ccccc3n2)cc1`, the normalised signal (fraction of DMSO) was 1.08 (inactive) and the z-score is 1.39.

Regarding `CC1CCN(c2c(NCc3ccc(C(=O)NCc4ccccc4)cc3)c(=O)c2=O)CC1`, the normalised signal (fraction of DMSO) was 0.993 (inactive) and the z-score amounted to -0.292.

As to `COc1ccc(Nc2cc(C(=O)NC3CC3)c3ccccc3n2)c(OC)c1`, the normalised signal (fraction of DMSO) was 0.865 (inactive) and the z-score was -2.17.

Regarding `CCOc1ccc(-n2ccnc2SCC(=O)Nc2cccc(Cl)c2)cc1`, the normalised signal (fraction of DMSO) was 0.445 (active) and the z-score was -0.736.

As for `Cc1ccc(-c2nc(-c3ccccc3Cl)no2)cc1`, the normalised signal (fraction of DMSO) was 1.16 (inactive) and the z-score worked out at 1.59.

As to `CN(C)S(=O)(=O)c1ccc(C(=O)Nc2nnc(-c3ccccc3Cl)o2)cc1`, the normalised signal (fraction of DMSO) was 0.145 (active) and the z-score was -14.4.

For `Cc1ccc(OCC(=O)Nc2ccc(S(=O)(=O)Nc3nccs3)cc2)c(Br)c1`, the normalised signal (fraction of DMSO) is 1 (inactive) and the z-score is 0.0983.

For the compound `Cc1ccc(Cl)cc1N1CCN(C(=O)Cn2ncc3c2-c2ccccc2OC3)CC1`, the normalised signal (fraction of DMSO) was 0.728 (inactive) and the z-score is -7.81.

`CC(C)n1cnc2cc(NCc3ccccc3Cl)ccc21`: the normalised signal (fraction of DMSO) was 0.463 (active) and the z-score is -15.4.

On to `COc1ccc(OC)c(S(=O)(=O)NCCc2c(C)[nH]c3ccc(C)cc23)c1`, for which the normalised signal (fraction of DMSO) was 0.427 (active) and the z-score is -0.571.

Regarding `CCC(CO)NCC(O)COCc1ccc(Cl)cc1` (stereo unspecified), the normalised signal (fraction of DMSO) is 1.05 (inactive) and the z-score was 0.823.

With `Cc1ccc(Cc2cnc(CN(C)C)c(O)c2)cc1`, the normalised signal (fraction of DMSO) was 0.477 (active) and the z-score is -6.92.

Turning to `CC(=O)Nc1ncc2c(n1)CC(c1cccs1)CC2=O` (stereo unspecified), the normalised signal (fraction of DMSO) was 0.997 (inactive) and the z-score is -0.0863.

As to `Cc1ccc(Nc2c(-c3ccc(Cl)cc3)nc3sccn23)c(C)c1`, the normalised signal (fraction of DMSO) is 0.736 (inactive) and the z-score came out at -5.27.

As for `COc1ccc(NC2CC(=O)N(Cc3ccccc3)C2=O)cc1` (stereo unspecified), the normalised signal (fraction of DMSO) was 1.18 (inactive) and the z-score was 0.412.

As to `CCCNC(=O)c1nn2c(C(F)(F)F)cc(-c3ccco3)nc2c1Br`, the normalised signal (fraction of DMSO) is 1.09 (inactive) and the z-score is 2.47.

In the case of `COc1ccc(OC)c(NC(=O)CCc2c(C)nc3c(c(C)nn3-c3ccc(C)cc3)c2C)c1`, the normalised signal (fraction of DMSO) was 0.992 (inactive) and the z-score was found to be -0.0612.

As to `O=C(CSCc1cnn(-c2ccccc2)c1-n1cccc1)NC1CC1`, the normalised signal (fraction of DMSO) was 0.986 (inactive) and the z-score was -0.615.

In the case of `Cc1nc2sc(C(c3cccs3)N3CCc4ccccc4C3)c(O)n2n1` (stereo unspecified), the normalised signal (fraction of DMSO) is 0.953 (inactive) and the z-score came to -2.28.

Turning to `CC1(C)C=c2c(nnc3ncnn23)=C(O)C1`, the normalised signal (fraction of DMSO) was 0.00873 (active) and the z-score was -15.7.

On to `CC1CCCCN1S(=O)(=O)c1ccc(C(=O)Nc2nnc(-c3cccs3)o2)cc1` (stereo unspecified), for which the normalised signal (fraction of DMSO) is 0.92 (inactive) and the z-score was -1.8.

For the compound `Cc1ccc(C(=O)N2CC(=O)Nc3ccc(F)cc3C2c2ccc(F)cc2)cc1` (stereo unspecified), the normalised signal (fraction of DMSO) was 1.01 (inactive) and the z-score was 0.159.

Take `CCn1cnc2cc(NCc3ccccn3)ccc21`: the normalised signal (fraction of DMSO) is 0.316 (active) and the z-score is -5.49.

In the case of `COc1cccc(Nc2nc(-c3ccc(Cl)cc3)cs2)c1`, the normalised signal (fraction of DMSO) is 0.908 (inactive) and 0.897 (inactive); the z-score is -1.58 and -2.88.

On to `CCCn1cnc2cc(NCc3cc(OC)ccc3OC)ccc21`, for which the normalised signal (fraction of DMSO) is 0.919 (inactive) and the z-score was -2.03.

On to `O=C(NCc1ccccc1)C1CCN(c2nc3ccccc3o2)CC1`, for which the normalised signal (fraction of DMSO) was 1.02 (inactive) and the z-score is 0.778.

In the case of `O=C(Nc1ccccc1F)c1cc2c(s1)-c1ccccc1OC2`, the normalised signal (fraction of DMSO) is 1.53 (inactive) and the z-score worked out at 15.1.

As for `CCOC(=O)CNC(=O)c1cc2c(n(-c3ccc(C)cc3)c1=O)CCCC2=O`, the normalised signal (fraction of DMSO) is 1.19 (inactive) and the z-score worked out at 0.796.

Regarding `CCC1CCCCN1S(=O)(=O)c1ccc(C(=O)Nc2nnc(COC)o2)cc1` (stereo unspecified), the normalised signal (fraction of DMSO) is 0.727 (inactive) and the z-score was -7.33.

Regarding `Cc1cc(Nc2ccc(C)c(C)c2)n2ncnc2n1`, the normalised signal (fraction of DMSO) is 1.04 (inactive) and the z-score came out at 0.609.

In the case of `Cc1cccc(C)c1NC(=O)C1(N(CCc2c[nH]c3ccccc23)C(=O)c2ccccc2F)CCCCC1`, the normalised signal (fraction of DMSO) is 0.792 (inactive) and the z-score was -3.78.

In the case of `CCc1cc(C)cc(OCC(O)Cn2cnc3ccccc32)c1` (stereo unspecified), the normalised signal (fraction of DMSO) was 0.88 (inactive) and the z-score is -3.02.

In the case of `CCCCCCNC(=O)c1c[nH]c2ccc(S(=O)(=O)N(CC)c3cccc(C)c3)cc2c1=O`, the normalised signal (fraction of DMSO) was 1.08 (inactive) and the z-score came out at 1.26.

Consider `CC(C)c1ccc(OCC(O)Cn2cnc3ccccc32)cc1` (stereo unspecified), for which the normalised signal (fraction of DMSO) is 0.284 (active) and the z-score was -13.5.

Take `Cn1cc(CC(=O)N2CCN(c3ccccn3)CC2)c2ccccc21`: the normalised signal (fraction of DMSO) was 0.973 (inactive) and the z-score amounted to -0.31.

On to `COc1ccc(-c2noc(CCC(=O)NCc3cccc(OC)c3)n2)cc1`, for which the normalised signal (fraction of DMSO) is 0.872 (inactive) and the z-score was -1.96.

Turning to `COc1cccc(-n2ccnc2SCC(=O)Nc2ccc(OC(F)(F)F)cc2)c1`, the normalised signal (fraction of DMSO) was 0.995 (inactive) and the z-score came to -0.0932.

As for `COc1ccc(-c2noc(N(C)CC(=O)N3CCN(C)CC3)n2)cc1`, the normalised signal (fraction of DMSO) is 1.02 (inactive) and the z-score came to 0.593.

In the case of `CCCN1CCN(CCCNC(=O)CN2C(=O)COc3ccccc32)CC1`, the normalised signal (fraction of DMSO) is 1.01 (inactive) and the z-score came out at 0.274.

For `COc1cccc(CNc2ccc3c(c2)ncn3C)c1`, the normalised signal (fraction of DMSO) is 0.916 (inactive) and the z-score was -1.96.

For `c1ccc(SCCc2ccc3cc(-c4ccccc4)cn3c2)cc1`, the normalised signal (fraction of DMSO) is 0.986 (inactive) and the z-score is -0.335.

For `CCN(CCCNC(=O)c1c[nH]c2ccc(S(=O)(=O)N(CC)CC)cc2c1=O)c1cccc(C)c1`, the normalised signal (fraction of DMSO) was 0.423 (active) and the z-score was -6.22.

As for `O=C(NCCCc1nc2ccccc2n1Cc1ccccc1F)c1ccc(F)cc1`, the normalised signal (fraction of DMSO) is 0.957 (inactive) and the z-score turned out to be -1.01.

Consider `Cc1sc2ncnc(NCC3(c4ccccc4)CCCC3)c2c1C`, for which the normalised signal (fraction of DMSO) is 1.08 (inactive) and the z-score came to 1.89.

Consider `COc1ccc(Cn2c(=O)c3cccnc3n(Cc3ccc(C)cc3)c2=O)cc1`, for which the normalised signal (fraction of DMSO) is 1.11 (inactive) and the z-score came out at 1.94.

Consider `COc1ccc(CCNC(=O)c2cccc3c2C(=O)N(Cc2cccnc2)C3)cc1OC`, for which the normalised signal (fraction of DMSO) was 1.02 (inactive) and the z-score amounted to 0.0167.

As for `Clc1ccc2nc(-c3ccsc3)c(NC(c3ccccc3)c3ccccc3)n2c1`, the normalised signal (fraction of DMSO) is 1.04 (inactive) and the z-score was found to be 1.58.

For the compound `CCc1ccc(NC(=O)Cn2c(SCc3cccc(F)c3)nc3ccncc32)cc1`, the normalised signal (fraction of DMSO) is 1.06 (inactive) and the z-score is 0.594.

With `COc1ccc(OCc2nc(C#N)c(N(C)Cc3ccccc3)o2)cc1`, the normalised signal (fraction of DMSO) is 0.575 (inactive) and the z-score amounted to -2.65.

As to `CN(CC(=O)NCCc1ccccc1)S(=O)(=O)c1cnc[nH]1`, the normalised signal (fraction of DMSO) was 1.26 (inactive) and the z-score worked out at 2.17.

Consider `CC(=O)Oc1ccc(C2CC(=O)Nc3cc4c(cc32)OCO4)cc1` (stereo unspecified), for which the normalised signal (fraction of DMSO) is 0.988 (inactive) and the z-score was -0.494.

Consider `O=C(Nc1ccc(C(F)(F)F)cc1)c1n[nH]c(=O)c2ccccc12`, for which the normalised signal (fraction of DMSO) is 1.17 (inactive) and the z-score stood at 1.04.

As to `CCOc1ccc(-c2nnc(Nc3ccc(C(N)=O)cc3)c3ccccc23)cc1`, the normalised signal (fraction of DMSO) was 0.436 (active) and the z-score was -2.64.

For the compound `COc1ccc(CCNC(=O)CCc2c(C)nc3c(c(C)nn3-c3ccc(C)cc3)c2C)cc1OC`, the normalised signal (fraction of DMSO) is 1.07 (inactive) and the z-score amounted to 1.56.

For `CCNc1cc(Nc2ccccc2)c2c3c(onc13)-c1ccccc1C2=O`, the normalised signal (fraction of DMSO) is 0.816 (inactive) and the z-score is -3.56.

With `Cc1cc(C)cc(OC(C)C(=O)N(Cc2ccc(Cl)cc2)C2CCS(=O)(=O)C2)c1` (stereo unspecified), the normalised signal (fraction of DMSO) is 0.978 (inactive) and the z-score was determined as -0.282.

`Cc1cccc(CCNC(=O)CN2CCN(Cc3ccc(F)cc3Cl)C2=O)c1`: the normalised signal (fraction of DMSO) is 1.02 (inactive) and the z-score was 0.228.

Consider `COc1ccc(OC)c(-c2nnc(SCC(=O)Nc3cc(C)on3)o2)c1`, for which the normalised signal (fraction of DMSO) was 0.264 (active) and the z-score was -15.1.

In the case of `CCN(C(=O)Cc1nc(N)n[nH]1)C1(C(=O)Nc2ccc(C)cc2)CCCCC1`, the normalised signal (fraction of DMSO) was 0.791 (inactive) and the z-score is -3.79.
